# From PubChem BioAssay
# TWEAK Fn14 block = blocks TWEAK-Fn14 interaction in a reporter cell assay | TWEAK-stimulated Fn14 reporter cells, luciferase luminescence, 8 h | inhibition, % at 10 µM | actives 2% (n = 360,000) | AID 1159606; in the data active = inhibition above about 50%
# HSP90 refold inh = HSP90 refolding inhibition in rabbit reticulocyte lysate | luciferase refolding luminescence, 3 h | actives 0.91% (n = 290,000) | inhibition, % at 5.6 µM;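 active = inhibition above the screen-wide mean plus 3 SD, computed separately per campaign, cut at about 16% in these data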;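 also: 0% = DMSO wells and 100% = 60 µM geldanamycin wells; inhibitors lower the luminescence because luciferase stays unfolded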
# LGR2 inh = inhibitors of bursicon-induced Drosophila LGR2 receptor cAMP signaling. inhibition, % at 9.99 µM. HEK293 LGR2, CRE-luciferase, bursicon-stimulated, 4 h. actives 0.35% (n = 380,000). AID 720647;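 active = drop in luminescence signal, shown as inhibition above about 50% in the replicate tests, limit read from the data, passing the limit was not always enough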;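 also: agonist challenge used bursicon conditioned medium at about half maximal strength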
# TROY NFkB inh = blocks TROY-dependent signaling in reporter cells; Q293 LMP1-TROYcd NF-kB luciferase reporter, 4 h; inhibition, % at 10 µM; actives 0.98% (n = 360,000); AID 1347056;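 active = compounds whose plate-normalised and pattern-corrected inhibition of the luciferase reporter signal at the single screening dose is 50% or more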
# * = called active by the depositor; ? = inconclusive; . = no result shown. A selection: hits, their analogues and other compounds. The true share with any hit is near 2.2%.
SMILES,TWEAK Fn14 block,HSP90 refold inh,LGR2 inh,TROY NFkB inh
C[C@@H]1CN([C@@H](C)CO)C(=O)c2cc(NC(=O)c3ccccc3)ccc2O[C@@H](C)CCCCO[C@H]1CN(C)C(=O)Cc1ccccc1,.,.,-3.1,.
Cc1[nH]nc(S(=O)CC(=O)O)c1[N+](=O)[O-] (stereo not drawn),61.3*,1.6,27.5,87.6*
CCOc1ccc(NC(=O)NNC(=O)c2cc3ccccc3cc2O)cc1,54.8*,-1.2,-0.5,52.3*
CNC(=S)Nc1ccc(Br)cc1,31.7,-0.9,3.2,61.2*
N#CC(C#N)=NNc1ccc([N+](=O)[O-])cc1,21.3,-1.4,27.9,56.4*
CN(C)c1ccc2c(c1)[C@@H]1C[C@@H](CC(=O)NCc3ccccc3F)O[C@@H](CO)[C@@H]1O2,.,.,6.9,.
CC(C)NC(=O)Nc1ccc2c(c1)C(=O)N([C@H](C)CO)C[C@H](C)[C@@H](CN(C)C(=O)NC(C)C)OCCCC[C@H](C)O2,.,.,-1.7,.
COc1cccc(S(=O)(=O)N[C@@H]2CC[C@H](CCNC(=O)Nc3cc(F)ccc3F)O[C@H]2CO)c1,.,.,-9.3,.
Cc1ccc(CONC(=O)c2ccc(Cl)cc2)cc1,-13.2,.,-67.2,-56.2
Cc1cc(C(=O)Nc2ccc3c(c2)C(=O)N(C)[C@@H]2CC[C@@H](CC(=O)N[C@H](C)c4ccccc4)O[C@H]2CO3)no1,.,.,-12.2,.
C[C@H]1CCCCO[C@@H](CN(C)C(=O)CCCN(C)C)[C@@H](C)CN([C@@H](C)CO)C(=O)c2cc(NS(C)(=O)=O)ccc2O1,.,.,-23.0,.
CCC(=O)Nc1ccc(Cl)c(-c2nc3ncccc3o2)c1,-7.5,4.4,-1.2,10.0
CC(=O)Nc1cccc(-c2csc(C(C)(O)c3cccc(F)c3)n2)c1 (stereo not drawn),-5.9,.,-12.5,-0.9
CC(=O)c1cccc(NC(=O)c2cccc3c(-c4cccc(C(N)=O)c4)coc23)c1,83.3*,.,-10.9,63.8*
CCc1ccc(NC(=O)c2nc(S(=O)(=O)Cc3ccccc3)ncc2Cl)cc1,85.9*,0.2,3.3,78.8*
C/C=C/c1cnc2c(c1)C(=O)N([C@H](C)CO)C[C@H](C)[C@H](CN(C)C(=O)Nc1c(C)noc1C)O2,.,.,20.6,.
CC(CNC(=S)Nc1cc(F)cc(F)c1)CSc1ccc(Cl)cc1 (stereo not drawn),23.5,5.2,11.5,60.8*
Cc1ccc(S(=O)(=O)N2CCCCC2C)cc1[N+](=O)[O-] (stereo not drawn),-24.7,16.4*,23.6,8.6
CCCC(=O)Nc1ccc2c(c1)C(=O)N(C)C[C@H](OC)[C@@H](C)CN(C(=O)c1ccncc1)[C@H](C)CO2,.,.,0.3,.
COc1cc(C(=O)OCC(=O)c2cc(C)n(CC3CCCO3)c2C)cc(OC)c1C (stereo not drawn),18.0,.,.,-5.4
C[C@H]1CN([C@@H](C)CO)C(=O)c2cccc(NC(=O)CCCCCC(=O)Nc3ccccc3N)c2O[C@H]1CN(C)C(=O)Nc1ccc(C(F)(F)F)cc1,.,.,2.7,.
Cc1nn(C)c(C)c1S(=O)(=O)N1CCC(C(=O)Nc2ccc3c(c2)OCCO3)CC1,78.9*,5.7,-6.8,66.0*
CCOc1cc(/C=N\NC(=O)c2ccc(NC(=O)C(C)(C)C)cc2)ccc1OC(=O)c1cccc(C)c1,86.1*,-4.0,.,53.0*
COc1cc2ccccc2ccc1=NO,62.2*,.,17.0,22.3
CCCC1Cc2c(sc3nc(SC)nc(N)c23)CO1 (stereo not drawn),68.1*,0.1,.,-23.8
SMILES,TWEAK Fn14 block,HSP90 refold inh,LGR2 inh,TROY NFkB inh
CO[C@@H]1CN(C)C(=O)c2ccc(NC(=O)Nc3ccc(Cl)cc3)cc2OC[C@H](C)N(C(=O)Nc2c(C)noc2C)C[C@H]1C,.,.,0.0,.
COc1ccccc1CN(Cc1nc2ccccc2c(=O)[nH]1)S(=O)(=O)c1ccc2ccccc2c1,55.0*,5.0,?,46.6
COc1cccc(-c2ccc3n(c2=O)C[C@H]2[C@H](CO)[C@@H](C(=O)N(C)C)[C@@H]3N2CC2CC2)c1,.,.,-0.4,.
NNc1nc(-c2ccccc2Cl)c2cc(Br)ccc2n1,28.2,4.4,-8.8,86.5*
CC(=O)N(C)c1ccc(N=Nc2ccc3ncccc3c2)cc1,61.6*,.,66.4*,12.7
O=C(C1CCN(c2nnc(N3CCCC3=O)s2)CC1)N1CCN(Cc2ccc3c(c2)OCO3)CC1,-8.3,33.4*,.,-12.6
O=[N+]([O-])c1cccc(-c2cc(-c3cc(Br)ccc3O)[nH]n2)c1,83.7*,0.5,12.0,32.8
C[C@H](CO)N1C[C@H](C)[C@@H](CN(C)Cc2cncnc2)Oc2cc(C3=CCCC3)ccc2S1(=O)=O,.,.,-1.7,.
COc1ccccc1Nc1nc(NCc2ccco2)c2ccccc2n1,9.3,4.1,.,-70.6
Cc1cccc(C(=O)Oc2ccc(/C=N/NC(=O)c3ccc(O)cc3)cc2)c1,5.0,1.7,14.2,52.0*
CC1CCCCN1C(=O)c1cc(-c2ccc3c(c2)OCO3)on1 (stereo not drawn),23.8,7.0,-59.3,12.2
O=C(Nc1nc(-c2ccc3c(c2)OCCO3)cs1)c1ccc(Br)o1,27.8,.,-11.0,54.7*
CN(C)CCCN(Cc1cc2cc3c(cc2[nH]c1=O)OCO3)C(=S)Nc1cccc(Cl)c1,28.3,-1.4,.,51.0*
CCC(=O)NC[C@H]1[C@H](c2ccc(-c3cccc(F)c3)cc2)[C@@H](CO)N1C(=O)CC,.,.,-16.4,.
CC(=O)c1cccc(S(=O)(=O)N2CCC(C(=O)Nc3cccc(C(=O)NC4CC4)c3)CC2)c1,-16.8,.,2.2,62.1*
O=C(C[C@H]1CC[C@H](NC(=O)c2cccnc2)[C@@H](CO)O1)NCc1ccc(Cl)c(Cl)c1,.,.,6.3,.
O=C(Sc1cccc2cccnc12)c1ccccc1Br,101.2*,2.0,-1.9,-19.4
C[C@H](CO)N1C[C@H](C)[C@@H](CN(C)C(=O)Nc2ccc3c(c2)OCO3)Oc2c(NC(=O)C3CCOCC3)cccc2C1=O,.,.,25.7,.
CCNC(=O)C[C@@H]1CC[C@H]2[C@@H](COc3ccc(NC(=O)c4cccc(OC)c4)cc3C(=O)N2C)O1,.,.,-5.4,.
COC(=O)c1c(-c2ccc(C)cc2)csc1NC(=O)Cc1ccc(OC)c(OC)c1,57.0*,5.8,6.6,42.1
CC1(C)CC(NC(=O)c2ccc(Cl)cc2)CC(C)(C)N1,74.5*,-0.4,2.6,6.2
Cc1sc(NC(=O)c2cccc([N+](=O)[O-])c2)c(C(N)=O)c1-c1ccc(C(C)(C)C)cc1,64.0*,7.0,.,69.1*
CCC(CC)COC(=O)C1=C(C)NC(=O)NC1c1ccccc1Br (stereo not drawn),80.6*,-1.3,-1.3,8.3
Cc1ccc(OCCn2c(C)c(/C=N/n3cnnc3)c3ccccc32)cc1,1.8,9.3,.,35.4
COc1ccc(C=C(C(=O)c2ccccc2)C(=O)c2ccccc2)cc1,51.7*,.,-64.8,-20.2
C[C@H]1CN([C@@H](C)CO)C(=O)c2cc(-c3ccccc3)cnc2O[C@@H]1CN(C)Cc1cccnc1,.,.,15.3,.
Cc1cnc(NC(=O)C2CC(=O)N(c3cccc(Cl)c3)C2)s1 (stereo not drawn),43.2,-0.3,79.1*,15.4
COCCNC(=O)C(=O)NCCN1CCOCC1,21.2,-0.5,.,.
